# Results: PubChem BioAssay (NCATS)
# Several values for one entry are separate records, joined by “and”; a condition that tells them apart may be missing. Equal entries are not always repeated. Results filed as inconclusive are left out. Entries that show only a call come without a potency. Activity calls are given as the source filed them. Unless noted, the call rests on the fitted dose curve.
# Key:
# [1] = Cytotoxicity counterscreen for inhibitors of SARS-CoV-2 cell entry (AID 1645845); conditions: cell viability (SARS-CoV-2 entry assay cells); series mostly up to 57.1 µM; further: nearly all actives have a fitted effect of over 50% in size; further: potency means the concentration at half of the fitted maximal effect
# Outline: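 Expi293F/hACE2 cells seeded overnight; cpd pin-transferred in DMSO, 1 h preincubation, + media, 48 h 37 C 5% CO2; ATPLite 1step luminescence; normalized to cells and no cells.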
# [2] = Primary qHTS to identify inhibitors of SARS-CoV-2 cell entry (AID 1645846); conditions: SARS-CoV-2 pseudovirus cell entry assay, luminescence; further: nearly all actives have a fitted effect of over 45% in size; further: potency means the concentration at half of the fitted maximal effect
# Outline: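 Inhibition of spike-mediated entry was scored in human ACE2-transfected Expi293F cells. Particles were MLV-pseudotyped with Wuhan-Hu-1 S carrying a 19-aa C-terminal deletion; signal was luciferase after two days, scaled between spike PP and fusion-protein-free PP.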
# [3] = VSVG counterscreen qHTS to identify inhibitors of SARS-CoV-2 cell entry (AID 1645847); conditions: VSV-G pseudotyped particle entry, luciferase; series mostly up to 57.2 µM; further: potency means the concentration at half of the fitted maximal effect; nearly all actives have a fitted effect of over 65% in size
# Outline: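 Luminescence from a luciferase reporter, normalised to bald particle and VSV-G pseudotyped particle wells, is the read-out. Cells are HEK293 expressing human ACE2, exposed to compound 1 h before a 48 h particle infection at 37 °C.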
# Papain (Carica papaya) = Papain (Carica papaya) (UniProt P00784); assay: Primary qHTS assay for inhibitors of the protease papain (AID 1645873; active means well fitted curve in the direction sought with a large enough effect; an effect the other way counts as inactive or inconclusive;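 further: papain turnover of Z-FR-AMC read as the AMC fluorescence gain over 10 min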); conditions: papain Z-FR-AMC cleavage, AMC fluorescence; series mostly up to 49.8 µM
# [4] = Primary qHTS for inhibitors of nuclear receptor binding SET domain protein 2 (NSD2) in an RCH-ACV wild type WT cells (2C) (AID 1645877; active means well fitted curve in the direction sought with a large enough effect; an effect the other way counts as inactive or inconclusive; further: nearly all actives have a fitted effect of over 70% in size; further: potency means the concentration at half of the fitted maximal effect); conditions: RCH-ACV NSD2 WT (2C) viability, CellTiter-Glo, 72 h; series mostly up to 44.9 µM
# [5] = Primary qHTS for inhibitors of nuclear receptor binding SET domain protein 2 (NSD2) in an isogenic RCH-ACV NSD2 p.E1099K mutant (9B) (AID 1645876; active means well fitted curve in the direction sought with a large enough effect; an effect the other way counts as inactive or inconclusive; further: nearly all actives have a fitted effect of over 70% in size; further: potency means the concentration at half of the fitted maximal effect); conditions: RCH-ACV (leukaemia line) NSD2 E1099K (9B) viability, CellTiter-Glo, 72 h; series mostly up to 44.9 µM
# [6] = activity change, negative = inhibition: at 57.1 µM (top of the series) unless noted, series mostly up to 57.1 µM
# Papain (Carica papaya), sequence (P00784 whole entry, looked up, the tested form may be a part): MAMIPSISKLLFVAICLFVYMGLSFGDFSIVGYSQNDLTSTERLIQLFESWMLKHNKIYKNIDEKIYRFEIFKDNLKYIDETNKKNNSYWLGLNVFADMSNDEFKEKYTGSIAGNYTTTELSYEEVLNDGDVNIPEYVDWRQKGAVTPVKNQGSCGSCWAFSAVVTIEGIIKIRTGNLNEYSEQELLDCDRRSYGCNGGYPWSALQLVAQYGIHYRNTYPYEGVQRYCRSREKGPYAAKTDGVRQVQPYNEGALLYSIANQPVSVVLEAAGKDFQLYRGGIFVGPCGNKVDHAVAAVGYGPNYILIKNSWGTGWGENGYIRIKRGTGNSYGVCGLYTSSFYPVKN
smiles,measurement,setting,value
Cc1cccc(C)c1OCC(C)N (centres undefined),Potency,[1],inactive
same,"activity change, negative = inhibition",[2]; [6],-0.301%
COCCCC/C(=N\OCCN)c1ccc(C(F)(F)F)cc1,Potency,[1],inactive
same,"activity change, negative = inhibition",[2]; [6],2.14%
NC(=Nc1ccccc1)Nc1ccccc1,Potency,[1],inactive
same,"activity change, negative = inhibition",[2]; [6],1.43%
COCCCOc1cc(C[C@@H](C[C@H](N)[C@@H](O)C[C@H](C(=O)NCC(C)(C)C(N)=O)C(C)C)C(C)C)ccc1OC,Potency,[1],inactive
same,Potency,[2]; [6],inactive
same,"activity change, negative = inhibition",[2]; [6],-3.02%
CC(C(=O)O)c1cccc(C(=O)c2ccccc2)c1 (centres undefined),Potency,[1],inactive
same,Potency,[2]; [6],inactive
same,"activity change, negative = inhibition",[2]; [6],-2.03%
C[C@@H](O)[C@H]1C(=O)N2C(C(=O)O)=C(S[C@@H]3CN[C@H](C(=O)N(C)C)C3)[C@H](C)[C@H]12,Potency,[1],inactive
same,Potency,[2]; [6],inactive
same,"activity change, negative = inhibition",[2]; [6],-22.9%
Cc1ccc(-n2nc(C(C)(C)C)cc2NC(=O)Nc2ccc(OCCN3CCOCC3)c3ccccc23)cc1,"activity change, negative = inhibition",[2]; [6],-13.7%
Cc1oncc1C(=O)Nc1ccc(C(F)(F)F)cc1,Potency,[1],8.91 µM (active)
same,Potency,[2]; [6],inactive
same,"activity change, negative = inhibition",[2]; [6],-15.8%
CN(C)c1nc(N(C)C)nc(N(C)C)n1,Potency,[1],inactive
same,Potency,[2]; [6],inactive
same,"activity change, negative = inhibition",[2]; [6],-16.8%
CS(=O)(=O)OCCCCOS(C)(=O)=O,Potency,[1],inactive
same,Potency,[2]; [6],inactive
same,"activity change, negative = inhibition",[2]; [6],-16.9%
Cc1nc(Nc2ncc(C(=O)Nc3c(C)cccc3Cl)s2)cc(N2CCN(CCO)CC2)n1,Potency,[1],inactive
same,Potency,[3],3.83 µM (active)
CC12CC3CC(C)(C1)CC(N)(C3)C2,Potency,[1],inactive
same,Potency,[2]; [6],inactive
same,"activity change, negative = inhibition",[2]; [6],-26.3%
O=c1c(O)c(-c2ccc(O)c(O)c2)oc2cc(O)cc(O)c12,Potency,[1],inactive
same,Potency,[2]; [6],inactive
same,"activity change, negative = inhibition",[2]; [6],-12.3%
CC(S)C(=O)NCC(=O)O (centres undefined),Potency,[1],inactive
same,Potency,[2]; [6],inactive
same,"activity change, negative = inhibition",[2]; [6],-22.2%
O=c1[nH]c2ccccc2n1CCCN1CCC(n2c(=O)[nH]c3cc(Cl)ccc32)CC1,Potency,[1],inactive
same,"activity change, negative = inhibition",[2]; [6],-22.6%
same,Potency,Papain (Carica papaya),inactive
same,Potency,[4],20.9 µM (active)
CC1Cc2ccccc2N1NC(=O)c1ccc(Cl)c(S(N)(=O)=O)c1 (centres undefined),Potency,[1],inactive
same,Potency,[2]; [6],inactive
same,"activity change, negative = inhibition",[2]; [6],3.64%
CCCN[C@H]1CCc2nc(N)sc2C1,Potency,[1],inactive
same,Potency,[2]; [6],inactive
same,"activity change, negative = inhibition",[2]; [6],-3.81%
C[C@](N)(Cc1ccc(O)c(O)c1)C(=O)O,Potency,[1],inactive
same,Potency,[2]; [6],inactive
same,"activity change, negative = inhibition",[2]; [6],-1.67%
CN(C)CCc1c[nH]c2ccc(CS(=O)(=O)N3CCCC3)cc12,Potency,[1],inactive
same,Potency,[2]; [6],inactive
same,"activity change, negative = inhibition",[2]; [6],-5.24%
CC(O)(CS(=O)(=O)c1ccc(F)cc1)C(=O)Nc1ccc(C#N)c(C(F)(F)F)c1 (centres undefined),Potency,[1],inactive
same,"activity change, negative = inhibition",[2]; [6],-21.9%
same,Potency,Papain (Carica papaya),inactive
NC12CC3CC(CC(C3)C1)C2,Potency,[1],inactive
same,Potency,[2]; [6],inactive
same,"activity change, negative = inhibition",[2]; [6],-26.7%
CC(C)NCC(O)c1ccc(O)c(O)c1 (centres undefined),Potency,[1],inactive
same,Potency,[2]; [6],inactive
same,"activity change, negative = inhibition",[2]; [6],-10.8%
COC(=O)[C@@H]1CC2=CC(=O)CC[C@]2(C)[C@@]23O[C@@H]2C[C@@]2(C)[C@@H](CC[C@@]24CCC(=O)O4)[C@H]13,Potency,[1],inactive
same,Potency,[2]; [6],inactive
same,"activity change, negative = inhibition",[2]; [6],-17.3%
Cn1c(=O)c2c(ncn2CC(O)CO)n(C)c1=O (centres undefined),Potency,[1],inactive
same,Potency,[2]; [6],inactive
same,"activity change, negative = inhibition",[2]; [6],4.29%
CC(=O)Oc1cc2c(s1)CCN(C(C(=O)C1CC1)c1ccccc1F)C2 (centres undefined),Potency,[1],inactive
same,Potency,[2]; [6],inactive
same,"activity change, negative = inhibition",[2]; [6],-16.4%
CCCc1nc2c(C)cc(-c3nc4ccccc4n3C)cc2n1Cc1ccc(-c2ccccc2C(=O)O)cc1,Potency,[1],inactive
same,Potency,[2]; [6],inactive
same,"activity change, negative = inhibition",[2]; [6],-3.28%
C=C(c1ccc(C(=O)O)cc1)c1cc2c(cc1C)C(C)(C)CCC2(C)C,Potency,[1],inactive
same,Potency,[2]; [6],inactive
same,"activity change, negative = inhibition",[2]; [6],-6.82%
CC(C)(C#N)c1cc(Cn2cncn2)cc(C(C)(C)C#N)c1,Potency,[1],inactive
same,Potency,[2]; [6],inactive
NC(=O)NO,Potency,[1],inactive
same,Potency,[2]; [6],inactive
same,"activity change, negative = inhibition",[2]; [6],-10.4%
CCCCNC(=O)NS(=O)(=O)c1ccc(C)cc1,Potency,[1],inactive
same,Potency,[2]; [6],inactive
CC(C)C[C@H](NC(=O)[C@H](Cc1ccccc1)NC(=O)c1cnccn1)B(O)O,"activity change, negative = inhibition",[2]; [6],-95.1%
CO/N=C1\CN(c2nc3c(cc2F)c(=O)c(C(=O)O)cn3C2CC2)CC1CN (centres undefined),Potency,[1],inactive
same,"activity change, negative = inhibition",[2]; [6],-12.6%
CCCCc1oc2ccc(NS(C)(=O)=O)cc2c1C(=O)c1ccc(OCCCN(CCCC)CCCC)cc1,Potency,[2]; [6],11.2 µM (active)
O=C(O)c1cn(C2CC2)c2cc(N3CCNCC3)c(F)cc2c1=O,Potency,[1],inactive
same,"activity change, negative = inhibition",[2]; at 11.3 µM (top of the series),-1.6%
same,"activity change, negative = inhibition",[2]; at 57.1 µM (top of the series),4.56%
CCOC(=O)c1ncn2c1CN(C)C(=O)c1cc(F)ccc1-2,Potency,[1],inactive
same,Potency,[2]; [6],inactive
same,"activity change, negative = inhibition",[2]; [6],-12.9%
OCCN1C[C@H](O)[C@@H](O)[C@H](O)[C@H]1CO,Potency,[1],inactive
same,"activity change, negative = inhibition",[2]; [6],-28.6% and -30.5%
same,Potency,[3],4.29 µM (active)
CC(=O)O[C@]1(C(C)=O)CC[C@H]2[C@@H]3C=C(C)C4=CC(=O)CC[C@]4(C)[C@H]3CC[C@@]21C,Potency,[1],inactive
same,Potency,[2]; [6],inactive
same,"activity change, negative = inhibition",[2]; [6],-12.1%
COC(=O)Nc1nc2ccc(C(=O)c3ccccc3)cc2[nH]1,Potency,[3],1.52 µM (active)
O=C(O)P(=O)(O)O,Potency,[5],inactive
same,Potency,[4],inactive
C[C@]12C/C(=C/O)C(=O)C[C@@H]1CC[C@@H]1[C@@H]2CC[C@@]2(C)[C@H]1CC[C@]2(C)O,Potency,[5],13.3 µM (active)
same,Potency,[4],23.7 µM (active)
